# Where two headings read alike, the source gives them in different places.
# Legend:
# [1] = test system: FGFR1; details: concentration: 1 μM, replicates: in singlicate; n = 1
# [2] = test system: FGFR2; details: concentration: 1 μM, replicates: in singlicate; n = 1
# [3] = test system: FGFR3; details: concentration: 1 μM, replicates: in singlicate; n = 1
# [4] = test system: FGFR4; details: concentration: 1 μM, replicates: in singlicate; n = 1
# [5] = test system: FGR; details: concentration: 1 μM, replicates: in singlicate; n = 1
# [6] = test system: FLT1; details: concentration: 1 μM, replicates: in singlicate; n = 1
# [7] = test system: FLT3-autoinhibited; details: concentration: 1 μM, replicates: in singlicate; n = 1
# [8] = test system: FLT3; details: concentration: 1 μM, replicates: in singlicate; n = 1
# [9] = test system: FLT4; details: concentration: 1 μM, replicates: in singlicate; n = 1
# [10] = test system: FRK; details: concentration: 1 μM, replicates: in singlicate; n = 1
# [11] = test system: FYN; details: concentration: 1 μM, replicates: in singlicate; n = 1
# [12] = test system: GAK; details: concentration: 1 μM, replicates: in singlicate; n = 1
# [13] = test system: T1, GCN2(Kin.Dom.2,S808G); details: concentration: 1 μM, replicates: in singlicate; n = 1
# T1 construct: gene EIF2AK4
# [14] = test system: GRK1; details: concentration: 1 μM, replicates: in singlicate; n = 1
# [15] = test system: T2, GRK2; details: concentration: 1 μM, replicates: in singlicate; n = 1
# T2 construct: gene ADRBK1
# [16] = test system: T3, GRK3; details: concentration: 1 μM, replicates: in singlicate; n = 1
# T3 construct: gene ADRBK2
# [17] = test system: GRK4; details: concentration: 1 μM, replicates: in singlicate; n = 1
# [18] = test system: GRK7; details: concentration: 1 μM, replicates: in singlicate; n = 1
# [19] = test system: GSK3A; details: concentration: 1 μM, replicates: in singlicate; n = 1
# [20] = test system: GSK3B; details: n = 1
# [21] = concentration: 1 μM, replicates: in singlicate
# 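Further: KINOMEscan kinase panel screen.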
smiles,measurement,setting,value
COC(=O)Nc1nc2cc(Oc3ccc(NC(=O)Nc4cc(C(F)(F)F)ccc4F)cn3)ccc2[nH]1.Cl.Cl [GW681170],%Inh,[1],7%
same,%Inh,[2],0%
same,%Inh,[3],4%
same,%Inh,[4],3%
same,%Inh,[5],15%
same,%Inh,[6],94.1%
same,%Inh,[7],40%
same,%Inh,[8],99.1%
same,%Inh,[9],79%
same,%Inh,[10],55%
same,%Inh,[11],41%
same,%Inh,[12],5%
same,%Inh,[13],0%
same,%Inh,[14],0%
same,%Inh,[15],0%
same,%Inh,[16],0%
same,%Inh,[17],0%
same,%Inh,[18],0%
same,%Inh,[19],0%
same,%Inh,[20]; [21],8%
CN(C)Cc1ccc(-c2ccc3c(Nc4ccc(Oc5ccccn5)cc4)ccnc3c2)o1 [GW567148],%Inh,[1],0%
same,%Inh,[2],12%
same,%Inh,[3],5%
same,%Inh,[4],0%
same,%Inh,[5],81%
same,%Inh,[6],32%
same,%Inh,[7],53%
same,%Inh,[8],95.5%
same,%Inh,[9],21%
same,%Inh,[10],25%
same,%Inh,[11],71%
same,%Inh,[12],82%
same,%Inh,[13],0%
same,%Inh,[14],0%
same,%Inh,[15],0%
same,%Inh,[16],0%
same,%Inh,[17],0%
same,%Inh,[18],10%
same,%Inh,[19],0%
same,%Inh,[20]; [21],6%
Cc1occc1-c1ncc(OC[C@@H](N)Cc2c[nH]c3ccccc23)cc1-c1ccc2[nH]nc(C)c2c1.O=C(O)C(F)(F)F [GSK682037],%Inh,[1],6%
same,%Inh,[2],0%
same,%Inh,[3],1%
same,%Inh,[4],0%
same,%Inh,[5],77%
same,%Inh,[6],11%
same,%Inh,[7],0%
same,%Inh,[8],0%
same,%Inh,[9],3%
same,%Inh,[10],57%
same,%Inh,[11],86%
same,%Inh,[12],82%
same,%Inh,[13],0%
same,%Inh,[14],3%
same,%Inh,[15],0%
same,%Inh,[16],0%
same,%Inh,[17],62%
same,%Inh,[18],43%
same,%Inh,[19],64%
same,%Inh,[20]; [21],55%
O=C(Nc1n[nH]c2cc(-c3ccoc3)ccc12)C1CC1 [SB-738481],%Inh,[1],0%
same,%Inh,[2],0%
same,%Inh,[3],7%
same,%Inh,[4],0%
same,%Inh,[5],22%
same,%Inh,[6],27%
same,%Inh,[7],17%
same,%Inh,[8],91.8%
same,%Inh,[9],0%
same,%Inh,[10],0%
same,%Inh,[11],0%
same,%Inh,[12],2%
same,%Inh,[13],0%
same,%Inh,[14],18%
same,%Inh,[15],0%
same,%Inh,[16],0%
same,%Inh,[17],44%
same,%Inh,[18],9%
same,%Inh,[19],92.7%
same,%Inh,[20]; 1 µM,54%
Cl.c1ccc(-c2ccc3c(Nc4ccc5[nH]ccc5c4)ccnc3c2)nc1 [GW440138],%Inh,[1],63%
same,%Inh,[2],63%
same,%Inh,[3],58%
same,%Inh,[4],29%
same,%Inh,[5],53%
same,%Inh,[6],98.1%
same,%Inh,[7],0%
same,%Inh,[8],0%
same,%Inh,[9],92.9%
same,%Inh,[10],17%
same,%Inh,[11],46%
same,%Inh,[12],64%
same,%Inh,[13],0%
same,%Inh,[14],0%
same,%Inh,[15],0%
same,%Inh,[16],50%
same,%Inh,[17],0%
same,%Inh,[18],0%
same,%Inh,[19],26%
same,%Inh,[20]; [21],0%
c1ccc(Oc2ccc(Nc3ccnc4cc(-c5ccc(CNCCN6CCOCC6)o5)ccc34)cc2)nc1 [GW567145],%Inh,[1],0%
same,%Inh,[2],4%
same,%Inh,[3],10%
same,%Inh,[4],0%
same,%Inh,[5],68%
same,%Inh,[6],3%
same,%Inh,[7],8%
same,%Inh,[8],91%
same,%Inh,[9],0%
same,%Inh,[10],13%
same,%Inh,[11],57%
same,%Inh,[12],82%
same,%Inh,[13],0%
same,%Inh,[14],0%
same,%Inh,[15],0%
same,%Inh,[16],48%
same,%Inh,[17],0%
same,%Inh,[18],0%
same,%Inh,[19],6%
same,%Inh,[20]; [21],0%
COCCOCCOc1cc2ncc3c4ccc(C#N)cc4[nH]c3c2cc1OC,%Inh,[1],0%
same,%Inh,[2],25%
same,%Inh,[3],18%
same,%Inh,[4],4%
same,%Inh,[5],30%
same,%Inh,[6],17%
same,%Inh,[7],90.1%
same,%Inh,[8],99.5%
same,%Inh,[9],20%
same,%Inh,[10],16%
same,%Inh,[11],15%
same,%Inh,[12],99.3%
same,%Inh,[13],94.6%
same,%Inh,[14],29%
same,%Inh,[15],7%
same,%Inh,[16],0%
same,%Inh,[17],83%
same,%Inh,[18],0%
same,%Inh,[19],0%
same,%Inh,[20]; [21],0%
c1ccc(-c2cnc3nccnn23)cc1 [AH20685],%Inh,[1],0%
same,%Inh,[2],0%
same,%Inh,[3],0%
same,%Inh,[4],0%
same,%Inh,[5],10%
same,%Inh,[6],0%
same,%Inh,[7],0%
same,%Inh,[8],43%
same,%Inh,[9],0%
same,%Inh,[10],18%
same,%Inh,[11],50%
same,%Inh,[12],0%
same,%Inh,[13],42%
same,%Inh,[14],0%
same,%Inh,[15],0%
same,%Inh,[16],13%
same,%Inh,[17],0%
same,%Inh,[18],0%
same,%Inh,[19],0%
same,%Inh,[20]; [21],0%
O=C(O)C(F)(F)F.O=C(O)C(F)(F)F.O=c1[nH]ccc2nc(N[C@@H]3CCCNC3)nc(Nc3ccc(S(=O)(=O)N4CCOCC4)cc3)c12 [GSK2177277],%Inh,[1],81%
same,%Inh,[2],60%
same,%Inh,[3],62%
same,%Inh,[4],0%
same,%Inh,[5],91.2%
same,%Inh,[6],68%
same,%Inh,[7],99.6%
same,%Inh,[8],99.3%
same,%Inh,[9],98.7%
same,%Inh,[10],39%
same,%Inh,[11],61%
same,%Inh,[12],97.4%
same,%Inh,[13],100%
same,%Inh,[14],96.6%
same,%Inh,[15],72%
same,%Inh,[16],88%
same,%Inh,[17],92.2%
same,%Inh,[18],96%
same,%Inh,[19],99.3%
same,%Inh,[20]; [21],98.2%

# — article PMC5540273 (PLoS ONE, 2017)
